# Lmaj promast: Leishmania major promastigote growth inhibition, primary screen. Leishmania major promastigotes, resazurin fluorescence viability. inhibition, % at 10 µM. 9% of 200,000 active; in the data active = inhibition above about 50%;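 note: promastigotes grown with compound for 44 hours at 28 °C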
# RAM inhibit: inhibitors of the yeast RAM network, primary screen, dse1pr::URA3 reporter, 5-FOA selection; S. cerevisiae dse1pr::URA3 reporter, 5-FOA growth OD615, 2 d; analog-sensitive cbk1-as2 kinase mutant strain; 1.8% of 190,000 active; AID 868, 2007; inhibition, % at 50 µM;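 active = inhibition above a set limit, 3 SD over mean compound inhibition, cut at about 8.4% in these data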;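 note: 0% = DMSO-only wells with no growth and 100% = 10 µM 1-NA-PP1 full growth; inhibition rescues growth on 5-FOA so higher OD means more RAM inhibition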
# CHOP inhibitor: inhibitors of CHOP promoter induction, primary screen, cell-based, unfolded protein response, luciferase reporter. AID 2732, 2010. inhibition, % at 10 µM. 3.8% of 220,000 active. CHO-K1 CHOP-promoter luciferase, tunicamycin-induced, 15-18 h;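 active = compounds that reduced the stress-induced luciferase reporter signal by more than about 70% of percent inhibition, limit read from the data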;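 note: 0% = tunicamycin plus vehicle and 100% = wells without tunicamycin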
# WT yeast gro inh: growth inhibition of WT strain, primary screen, mitochondrial fusion inhibitor project, WT and mutant strains, chemical genetic | mitochondrial fusion phenotypic screen | inhibition, % at 10 µM | 2.1% of 190,000 active | AID 1362, 2008; in the data active = inhibition above about 58%; tested in S. cerevisiae
# An asterisk follows results filed as active; . = no result given. Sampled rows, rich in hits. Any-hit rate of the full collection: about 13%.
SMILES,Lmaj promast,RAM inhibit,CHOP inhibitor,WT yeast gro inh
CCOc1ccc2nc(NC(=O)C3CCCN(S(=O)(=O)c4cccs4)C3)sc2c1 (stereo unspecified),55*,1,70,42
CC(=O)Nc1ncc(Cc2cccc(Cl)c2Cl)s1,4,3,10,-3
CCOC1=C/C(=C/c2c(N)n3nc(-c4ccccc4)sc3nc2=O)C=CC1=O,12,2,23,10
Cn1ncc(Br)c1C(=O)Nc1cccc(C(F)(F)F)c1,.,.,11,.
O=S(=O)(c1ccc(Cl)cc1)N1CCN(C2CCN(Cc3ccccc3)CC2)CC1,99*,0,36,-1
CCOc1ccc(N(CC(=O)Nc2cccc(N(C)S(C)(=O)=O)c2)S(=O)(=O)c2ccccc2)cc1,55*,9.6*,10,-2
O=C(N/N=C/c1c(Cl)cccc1Cl)c1n[nH]c2c1CCCC2,36,2,-7,75*
O=C1CN(c2nc(-c3ccccc3)c3cc(Cl)ccc3n2)c2ccccc2N1,-1,5,74*,-19
COc1cc(/C=N/Nc2cccc(C)c2)ccc1OC(=O)c1ccco1,-5,4,42,16
Cc1ccc(-c2csc(NC(=O)c3ccc4c(=O)n5c(nc4c3)CCCCC5)n2)cc1,32,0,26,3
CCOC(=O)c1nn(-c2ccccc2C)c2nc(Nc3ccccc3)cc(=O)n12,-4,8.4*,55,19
CCOC(=O)CN=C/C(C(=O)Nc1nccs1)=C(/C)O,-8,0,7,-9
O=c1[nH]c2ccccc2n1CCC1CCCCC1,-1,-2,86*,43
COc1ccc(CCN(C)C(=O)C2CCN(Cc3cccc(OC)c3OC)CC2)cc1OC,5,0,15,0
Cc1cc(=O)oc2c(CN3CC(C)OC(C)C3)c(O)c(Cl)cc12 (stereo unspecified),-8,0,-12,-3
CN(C(=S)Nc1ccc(SC(F)F)cc1)c1ccc(O)cc1,0,0,12,87*
Cc1ccc(NC(=O)c2cccs2)cc1S(=O)(=O)Nc1cccc(Cl)c1,51*,7,41,70*
C(=C\c1nc(N2CCCCCC2)c2ccccc2n1)/c1ccccc1,86*,-1,25,73
Cc1nn(-c2nc3ccccc3[nH]2)c(N)c1-c1ccccc1,91*,1,9,72*
COCCn1c(SCc2ccc(C(=O)OC)o2)nc2cc(Cl)ccc2c1=O,21,9.4*,18,17
CCOc1ccc(C(=O)Nc2c3c(nn2-c2ccc(C)cc2)CS(=O)C3)cc1OCC (stereo unspecified),4,9.6*,-14,-4
Cc1ccc(-c2nnc(SCc3ccccc3F)o2)cc1,-10,7,75*,60*
Cc1ccccc1-c1cc(C(=O)Nc2sc(C)c(C)c2C(N)=O)c2ccccc2n1,19,3,75*,.
Cc1c(Cl)cccc1NC(=S)NC1CC1,82*,0,-19,-24
CN1[C@@H](CC(=O)c2ccccc2)CCC[C@H]1C[C@H](O)c1ccccc1,88*,-1,13,-4
SMILES,Lmaj promast,RAM inhibit,CHOP inhibitor,WT yeast gro inh
COC(=O)c1c[nH]n2c(=O)cc(CCl)nc12,-9,3,-5,2
CC(C)c1ccc(N=C2N=C(N)c3ccccc32)cc1,.,.,13,.
Cc1ccccc1CN(CC1CCC(C(=O)O)CC1)C(=S)Nc1ccccc1F (stereo unspecified),-3,2,4,-9
COc1cc(/C=N/NC(=O)c2ccncc2)ccc1OCc1cnc(Cl)s1,2,2,-22,6
CN1CCN(C2=C(Cl)C(=O)N(Cc3ccccc3)C2=O)CC1,96*,2,11,2
COc1cc(S(=O)(=O)N(CCc2ccccc2)Cc2cccs2)ccc1-n1cnnn1,7,9.1*,-36,-12
COc1ccccc1CNC(=O)CSc1ccc(-c2cccs2)nn1,75*,2,3,0
CC1CCCN(c2ccc(C(=O)Nc3nnc(C4CC4)s3)cc2[N+](=O)[O-])C1 (stereo unspecified),1,5,68,0
O=C(CSc1ccc(Cl)cc1)NC1CCCC1,1,-1,-18,.
COc1ccc2ccccc2c1/C=N/O,10,0,-4,-17
NC(=O)CC(NC(=O)Cc1ccc(Br)cc1)c1ccc(N2CCN(c3ccc(F)cc3)CC2)c([N+](=O)[O-])c1 (stereo unspecified),.,.,85*,.
O=c1c2ccccc2[nH]c(=S)n1CCc1ccccc1,-8,5,73*,-20
COCCOc1cc(NC(=O)c2sccc2Oc2ccc([N+](=O)[O-])cc2F)c(Cl)cc1Cl,31,5,24,14
COC(=O)c1ccc(COc2ccccc2/C=N/NS(=O)(=O)c2ccc(C)cc2)cc1,36,4,44,15
Cc1ccc2cc3c(N)c4c(C)ccc(C)c4nc3nc2c1,100*,2,-53,33
N#Cc1cn(CC(=O)NCCc2c[nH]c3ccccc23)c2ccccc12,88*,5,25,-10
O=C(O)c1cccc(N/N=C/c2cccs2)c1,34,-2,84*,-9
O=C(COc1ccccc1Cl)NCc1ccco1,-3,2,31,3
CCN1CCN(CC(=O)c2c[nH]c3ccccc23)CC1,-4,1,14,-9
O=C(NNC(=O)C(O)(c1ccccc1)c1ccccc1)C1CC1,-5,1,4,4
COC(=O)NC(NC(=S)Nc1cccc(C)c1)C(Cl)(Cl)Cl (stereo unspecified),13,5,14,-5
CCOc1cnn(-c2cc(Oc3ccc(C)cc3)ncn2)c(=O)c1Cl,-2,1,45,5
Cc1cc(/C=C2\NC(=S)N(C)C2=O)ccc1N1CCCC1,13,3,-10,32
CC[N+](C)(CC)CC(O)COCC1COc2ccccc2O1 (stereo unspecified),-4,1,2,12
CCOC(=O)c1oc2cc(O)c(CC)cc2c(=O)c1-c1cscn1,1,1,5,-10
SMILES,Lmaj promast,RAM inhibit,CHOP inhibitor,WT yeast gro inh
CCCCOc1ccc(C(=O)Nc2ccc(N3CCN(C(C)=O)CC3)cc2)cc1,-4,8,-11,-2
Cc1ccc(S(=O)(=O)N(CC(=O)N2CCN(c3ccccc3F)CC2)C2CCCCC2)cc1,97*,2,69,24
c1ccc(Nc2cccc(Nc3ccccc3)c2)cc1,30,3,74*,71*
CN(c1ccc(F)cc1)S(=O)(=O)c1ccc(Cl)c(C(=O)OCC(=O)NCc2ccco2)c1,-3,6,-5,3
Clc1ccc(-c2ccc(CNCC3CCCO3)o2)cc1 (stereo unspecified),.,.,4,.
CC(=O)Nc1ccc(SCC(=O)c2cc(C)n(CC(F)(F)F)c2C)cc1,61*,2,3,7
CC1CN(S(=O)(=O)c2cccc(C(=O)OCC(=O)c3cccs3)c2)CC(C)O1 (stereo unspecified),-1,1,4,-3
Nc1ccc(-c2nc3c(Cl)cc(N)cc3[nH]2)cc1,12,2,88*,14
COc1ccc(-c2cc(-c3ccccc3O)[nH]n2)cc1OC,40,1,-38,36
CN(Cc1cn(C)nc1-c1ccc(Oc2ccccc2)cc1)Cc1cnc2ccccn12,78*,0,46,47

# Assay outcomes as filed in PubChem BioAssay.
